Source: PubChem (several laboratories)
This is a sample that favours compounds with a hit; in the whole collection about 4.3% have one here.
HSF-1 act: increases HSF-1 driven luciferase reporter signal. NIH3T3-HGL HSF-1 luciferase reporter, MG132, 8 h; 100% = twice DMSO control signal. 300,000 compounds, 1.7% hits. activation, % at 9 µM;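 active = mean replicate activation of at least 50% with a set share of replicates each reaching 50%; inconclusive = only one of those two conditions met; inactive = mean below 50% and too few replicates reaching it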
SMARCA2 act: SMARCA2 function activation, primary screen | activation, % at 9.1 µM | MG213 cells, MMTV-luciferase reporter, dexamethasone, overnight | AID 652017 | 370,000 compounds, 1% hits; in the data active = activation above about 7.8%
esBAF inh: blocks esBAF chromatin remodeling in mouse ES cells; Bmi1-luciferase knock-in reporter, 24 h; 100% = twice the neutral-well signal; reporter increase, % at 12.5 µM; 350,000 compounds, 2% hits; AID 602393; in the data active = activation above about 40%; inconclusive = no clear call, values can overlap the other calls;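 also: a rise in the Bmi1 reporter signal indicates esBAF inhibition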
Wnt bcat act: activates Wnt/beta-catenin signaling in a reporter cell assay; activator, plate reader; activation, % at 9.35 µM; 300,000 compounds, 1.2% hits; AID 743398; in the data active = activation above about 30%, passing the limit was not always enough; inconclusive = no clear call, values can overlap the other calls
HSF1 inh: HSF1 inhibition. activity change, negative = inhibition, % at 7.5 µM (by protocol). NIH3T3-HGL HSE-luciferase, MG132-induced, luminescence 8 h; hits give low values. 300,000 compounds, 0.77% hits;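 active = more than half of replicate wells show activity change below -50%, luminescence cut by over half; inconclusive = some wells, but at most half, below -50%; inactive = no replicate well below -50%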;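 also: luciferase reports HSF-1 transcriptional activity via heat shock element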
MITF TRPM1 HTS: increases MITF-driven TRPM1 promoter luciferase signal. SK-MEL-5 TRPM1-promoter luciferase, 24 h; % of positive control, neutral wells = 0. activation, % at 12.5 µM. 300,000 compounds, 0.75% hits. AID 588334;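 active = mean activation of at least 80% with every replicate also reaching 80%; inconclusive = mean reaches 80% but some replicate falls short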
Of the large screens only hits and unclear results are named; the others gave an inactive call.

Cc1ccccc1-c1cnc2c(c1)C(=O)N([C@@H](C)CO)C[C@@H](C)[C@H](CN(C)C(=O)CC1CC1)O2	none (no result: HSF-1 act, SMARCA2 act, Wnt bcat act, HSF1 inh, MITF TRPM1 HTS)
CC1Cc2ccccc2N1C(=O)C12CCC(C)(C(=O)C1)C2(C)C (stereo not given)	HSF1 inh -63 (no result: MITF TRPM1 HTS)
CCOC(=O)c1[nH]c(C)c(C(=O)OCC(=O)N2CCc3ccccc32)c1C	none
CC(=NNC(=O)c1cccs1)c1ccc2c(c1)OCCO2	esBAF inh 47.3, Wnt bcat act inconclusive, MITF TRPM1 HTS 104.6 (no result: HSF-1 act, HSF1 inh)
Cc1cccc2cc3ccccc3nc12	none (no result: esBAF inh, MITF TRPM1 HTS)
C[C@H](CO)N1C[C@H](C)[C@H](CN(C)Cc2ccc(-c3ccccc3)cc2)Oc2c(NS(C)(=O)=O)cccc2C1=O	none (no result: HSF-1 act, SMARCA2 act, Wnt bcat act, HSF1 inh, MITF TRPM1 HTS)
CC1=CC(C)(C)N=C(Nc2ccc(C)cc2)S1	esBAF inh 46.0
COCCN(C(=S)Nc1c(C)cccc1C)C(C)c1cccnc1 (stereo not given)	HSF1 inh -51.8 (no result: Wnt bcat act)
COc1ccc(NC(=O)NNC(=O)c2cc3occc3n2C)c(OC)c1	HSF-1 act 133
COC(=O)C[C@@H]1C[C@@H]2c3cc(NC(=O)CC4CC4)ccc3O[C@@H]2[C@@H](CO)O1	none (no result: HSF-1 act, SMARCA2 act, Wnt bcat act, HSF1 inh, MITF TRPM1 HTS)
CC(C)NC(=O)N(C)C[C@@H]1OCCCC[C@@H](C)Oc2ccc(NS(=O)(=O)c3ccccc3)cc2C(=O)N([C@@H](C)CO)C[C@H]1C	none (no result: HSF-1 act, SMARCA2 act, Wnt bcat act, HSF1 inh, MITF TRPM1 HTS)
Cc1cccc(C(=O)Nc2sc3c(c2C(=O)O)CCCC3)c1	esBAF inh 72
COc1ccccc1CNC(=O)C[C@H]1C[C@@H]2c3cc(NC(=O)NC4CCCC4)ccc3O[C@@H]2[C@@H](CO)O1	none (no result: HSF-1 act, SMARCA2 act, Wnt bcat act, HSF1 inh, MITF TRPM1 HTS)
COC(=O)c1c(-c2ccc(Br)cc2)noc1N	esBAF inh 56 (no result: MITF TRPM1 HTS)
Cc1noc(C)c1S(=O)(=O)Nc1ccc2c(c1)C(=O)N([C@@H](C)CO)C[C@H](C)[C@@H](CN(C)C(=O)Nc1ccccc1)OCCCC[C@H](C)O2	none (no result: HSF-1 act, SMARCA2 act, Wnt bcat act, HSF1 inh, MITF TRPM1 HTS)
CCOC(=O)/C(=C\c1ccccc1)C(=O)c1cc(C(C)=O)c(Nc2ccccc2)s1	none (no result: Wnt bcat act)
Clc1ccc2c(c1)[C@H]1OCC[C@H]1[C@@H](c1ccco1)N2	HSF-1 act 70, esBAF inh 48
CNC(=O)C[C@@H]1CC[C@@H]2[C@@H](COc3ccc(NC(=O)Nc4cccc(C)c4)cc3C(=O)N2C)O1	none (no result: HSF-1 act, SMARCA2 act, Wnt bcat act, HSF1 inh, MITF TRPM1 HTS)
C[C@@H]1CCCCO[C@@H](CN(C)C(=O)CCCN(C)C)[C@@H](C)CN([C@H](C)CO)C(=O)c2cc(NC(=O)NC3CCCCC3)ccc2O1	none (no result: HSF-1 act, SMARCA2 act, Wnt bcat act, HSF1 inh, MITF TRPM1 HTS)
Cc1ccc(S(=O)(=O)N2CCN(S(=O)(=O)c3ccccc3)C2)cc1	none (no result: Wnt bcat act)
Cc1cc(OCc2cc(C(=O)N(C)Cc3ccccn3)no2)cc(C)c1Cl	esBAF inh 75.3, Wnt bcat act inconclusive, MITF TRPM1 HTS 97.5
O=C(CC1C[C@H](C(=O)N2CCOCC2)[C@@]2(CCC3CCCC3)c3[nH]c4ccccc4c3CCN2C1=O)NCCc1ccccn1 (stereo not given in full)	none (no result: HSF-1 act, HSF1 inh)
COc1cc(/C=C/c2nc3ccccc3c(=O)[nH]2)cc(OC)c1OC	none
O=C(OCn1ncc(Br)c(Br)c1=O)c1c(F)cccc1F	HSF1 inh -95 (no result: SMARCA2 act, esBAF inh, Wnt bcat act, MITF TRPM1 HTS)
O=C(O)c1cc(-c2c[nH]c3ccccc23)nc2ccc3ccccc3c12	HSF1 inh -68 (no result: esBAF inh)
Cc1ccc(-c2[nH]c3ccccc3c2C(C[N+](=O)[O-])c2ccco2)cc1 (stereo not given)	HSF-1 act 70.2 (no result: esBAF inh, Wnt bcat act)
COC(=O)C(Cc1ccc(OC(=O)c2ccc(C(F)(F)F)cc2)cc1)N1Cc2ccccc2C1=O (stereo not given)	esBAF inh 46 (no result: SMARCA2 act, MITF TRPM1 HTS)
CCOC(=O)/C(=C\c1cccnc1)C(=O)c1cc(C(C)=O)c(Nc2ccccc2)s1	HSF1 inh -93.2 (no result: SMARCA2 act, Wnt bcat act)
O=C(Nc1ccc(Cl)cn1)Nc1ccccc1F	Wnt bcat act 39 (no result: MITF TRPM1 HTS)
CCN1[C@@H]2c3ccc(-c4ccc(F)cc4)c(=O)n3C[C@@H]2[C@@H](CO)[C@@H]1C(=O)OC	none (no result: HSF-1 act, SMARCA2 act, Wnt bcat act, HSF1 inh, MITF TRPM1 HTS)
CC(=O)C1C(=O)c2c(cccc2[N+](=O)[O-])C1=Nc1ccc(S(N)(=O)=O)cc1 (stereo not given)	HSF1 inh -91 (no result: esBAF inh)
CC(C)CC#Cc1ccc2c(c1)O[C@@H](CN(C)Cc1ccccn1)[C@H](C)CN([C@H](C)CO)S2(=O)=O	none (no result: HSF-1 act, SMARCA2 act, Wnt bcat act, HSF1 inh, MITF TRPM1 HTS)
O=C(Cc1coc2ccc3ccccc3c12)NC1CCCc2ccccc21 (stereo not given)	HSF-1 act 65 (no result: esBAF inh)
Cc1noc(C)c1S(=O)(=O)N(C)C[C@@H]1Oc2ccc(N(C)C)cc2CC(=O)N([C@H](C)CO)C[C@H]1C	none (no result: HSF-1 act, SMARCA2 act, Wnt bcat act, HSF1 inh, MITF TRPM1 HTS)
C[C@H]1CN([C@@H](C)CO)C(=O)c2cc(NS(=O)(=O)c3cn(C)cn3)ccc2O[C@@H]1CN(C)C(=O)Nc1ccc(C(F)(F)F)cc1	none (no result: HSF-1 act, SMARCA2 act, Wnt bcat act, HSF1 inh, MITF TRPM1 HTS)
COc1ccc2cc(-c3ccccc3F)ncc2c1	Wnt bcat act 38 (no result: HSF-1 act, HSF1 inh)
